Bioassay records (PubChem BioAssay)
BAZ2B inh: BAZ2B (human) inhibition | AlphaScreen BAZ2B-H3K14Ac peptide displacement | Potency, µM (doses to about 114 µM), without a hit: at the highest dose activity change, negative = inhibition, hits mostly inhibitors | 360,000 compounds, 4.4% hits; further: on the % scale 0 is the no-effect control and ±100 the full control effect; nearly all actives have a fitted effect of over 60% in size
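Inhibition is scored as reduced AlphaScreen emission. The BAZ2B/b-H3(5-23)K14Ac complex (50 nM each) in PBS pH 7.4, 0.01% Tween-20 meets compound (up to 110 uM) for 30 min at RT before bead addition.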
HP1b chromo inh: inhibitors of HP1-beta chromodomain binding to methylated histone tails; 390,000 compounds, 0.56% hits; P83916; Potency, µM (doses to about 114 µM), without a hit: at the top dose activity change, negative = inhibition, most hits filed as inhibitors; AID 540317; AlphaScreen HP1-beta / biotin-H3K9me3 peptide binding; further: nearly all actives have a fitted effect of over 70% in size
Target sequence (P83916 whole entry, looked up): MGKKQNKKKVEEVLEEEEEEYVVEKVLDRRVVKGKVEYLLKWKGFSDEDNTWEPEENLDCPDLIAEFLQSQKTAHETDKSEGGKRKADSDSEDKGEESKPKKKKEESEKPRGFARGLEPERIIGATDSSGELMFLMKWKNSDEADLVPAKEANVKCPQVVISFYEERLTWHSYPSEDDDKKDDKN
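HP1-beta protein (50 nM final) preincubated 30 min at room temperature with biotinylated H3(1-18)K9me3 peptide (50 nM) in PBS pH 7.4, 0.01% Tween-20, then compound added for 30 min. AlphaScreen streptavidin donor/nickel chelate acceptor beads (10 ug/mL final), 30 min dark, luminescence read.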
JMJD2A Tudor inh: inhibitors of human JMJD2A Tudor domain; O75164; AlphaScreen JMJD2A-Tudor / H3K4me3 peptide binding; Potency, µM (doses to about 114 µM), for the others: at the highest dose activity change, negative = inhibition, actives largely listed as inhibitors; 390,000 compounds, 4.4% hits; further: on the % scale 0 is the no-effect control and ±100 the full control effect; nearly all actives have a fitted effect of over 50% in size
L3MBTL1 inh: blocks human L3MBTL1; AID 485360; AlphaScreen L3MBTL1–H3K9me1 peptide binding; 230,000 compounds, 0.66% hits; Potency, µM (top dose mostly 57.1 µM), without a hit: at the highest dose activity, negative = inhibition, most hits filed as inhibitors; further: on the % scale 0 is the no-effect control and ±100 the full control effect; nearly all actives have a fitted effect of over 60% in size
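First, the protein-peptide complex forms for 30 min at room temperature (L3MBTL1 50 nM, biotinylated H3K9me1 peptide 75 nM). Next, compounds are pin-transferred and incubated 30 min. Finally, AlphaScreen beads are added and read after 30 min.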
G9a block: blocks human histone lysine methyltransferase G9a; Q96KQ7; G9a H3K9 monomethylation, AlphaScreen, 2 h; Potency, µM (series often up to 102 µM), for inactives: at the highest dose activity, negative = inhibition, usual class: inhibitors; 350,000 compounds, 8.8% hits; AID 504332; further: on the % scale 0 is the no-effect control and ±100 the full control effect; nearly all actives have a fitted effect of over 75% in size
Target sequence (Q96KQ7 913-1193 limits assumed): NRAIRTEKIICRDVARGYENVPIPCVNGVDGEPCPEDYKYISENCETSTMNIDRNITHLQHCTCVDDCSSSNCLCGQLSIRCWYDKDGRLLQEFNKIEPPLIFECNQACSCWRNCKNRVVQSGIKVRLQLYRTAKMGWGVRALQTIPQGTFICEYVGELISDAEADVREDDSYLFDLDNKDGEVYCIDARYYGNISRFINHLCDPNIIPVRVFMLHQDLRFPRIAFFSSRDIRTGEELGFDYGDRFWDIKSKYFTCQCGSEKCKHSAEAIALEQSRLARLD
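G9a (20 nM) preincubated 15 min RT with compounds, then 500 nM biotinylated H3K9 peptide and 20 uM SAM added; 2 h RT reaction. Monomethyl-H3K9 product detected by AlphaScreen with anti-H3K9me1 antibody, streptavidin donor and anti-rabbit IgG acceptor beads.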
Active calls of the source: *; ? = inconclusive; nt = not tested or not shown; [ ] = dose if it differs, or a comment. Rows were chosen to be rich in hits. Some 11% of all compounds tested hit in one or more screens of this group. The call rests on the fitted dose curve; in most records, active means well fitted inhibition curve with a large enough effect; inconclusive means small, poorly fitted or top-dose-only effect; inactive means no such curve, though single readings can be large or run the other way. Potency means the concentration at half of the fitted maximal effect.

SMILES	BAZ2B inh	HP1b chromo inh	JMJD2A Tudor inh	L3MBTL1 inh	G9a block
CCCOc1ccc(C(=O)NCCC(=O)NCCCC(=O)O)cc1	30%	25%	-8%	-4%	?
O=C(CSc1ccc2nnc(-c3ccc(Cl)cc3)n2n1)N1CCc2ccccc21	-4%	47%	-5%	0%	7.9µM*
Cc1ccc(S(=O)(=O)Nc2cc(=O)[nH]c(SCC(=O)Nc3cccc(C)c3)n2)cc1	?	39%	-7%	nt	-9%
O=C(Nc1nc2n(n1)C(c1ccccc1)C=C(c1ccc(Cl)cc1)N2)c1ccco1 (centres undefined)	79µM*	11%	?	nt	?
COC(=O)c1cc(-c2ccc(C)o2)nc2ccccc12	?	?	?	-16%	?
CCN(CC)c1cc2c(cc1F)c(=O)c(S(=O)(=O)c1ccc(OC)cc1)cn2Cc1ccccc1	1%	25%	-2%	nt	-13%[59 µM]
CCOC(=O)c1ccccc1NC(=O)c1cnc(N2CCOCC2)c2ccccc12	13%	64%[57 µM]	54%	nt	50%[59 µM]
Cc1nn(C(C)C(=O)N2CCN(c3ccc(F)cc3)CC2)c(=O)c2c1sc1ccccc12 (centres undefined)	4%	8%	-20%	nt	0%[59 µM]
COc1ccc(CNC(=O)C2CCN(c3nccs3)CC2)cc1	8%	6%	1%	3%	2%
CC(C)(C)c1ccc(C(=O)N2CCC(C(=O)c3ccccc3)CC2)cc1	-6%	-2%	-9%	nt	8%
CC(=O)C1=C(C)Nc2ncnn2C1c1ccccc1OCc1ccccc1 (centres undefined)	-31%	34%	9%	23%[11.4 µM]	-47%[59 µM]
Cc1ccc(S(=O)(=O)NNC(=O)c2sc(NS(=O)(=O)c3ccccc3)nc2C)cc1	-23%	24%	-2%	nt	-14%
CCn1c(CSCc2ccc(C)cc2)nnc1SCC(=O)N1CCN(c2ccccc2)CC1	?	2%	?	nt	?
COc1ccc(NC(=O)c2oc3ccccc3c2NC(=O)C23CC4CC(CC(C4)C2)C3)c(OC)c1	-16%	25%	-15%	nt	9%[59 µM]
O=S(=O)(c1ccccc1)C(/C=N\O)/C=C/c1ccccc1 (centres undefined)	-15%	-1%	?	18%	7.9µM*
CCCCS(=O)c1c(O)c2ccccc2[nH]c1=O (centres undefined)	-7%	29%	-13%	5%	32µM*
CC1CCN(c2ccccc2NC(=S)NC(=O)c2cccs2)CC1	35µM*	?	?	-16%	15%[12.7 µM]
O=C(COc1cccc(Cl)c1Cl)NC1CC1	nt	24%	-12%	6%	nt
CCN(CC)S(=O)(=O)c1ccc(N2CCCC2)c(NC(=O)c2ccc(N3CCCC3=O)cc2)c1	-4%	9%	-20%	3%	35µM*
O=c1cccccc1NCc1ccccc1	12%	31%	4%	nt	10µM*
Cc1ccsc1/C=N/n1c(-c2ccccn2)n[nH]c1=S	8.9µM*	32%	3.2µM*	32µM*	2.2µM*
CN1C(=S)N(c2cccnc2)C(=O)/C1=C\c1ccc(N(C)C)cc1	11µM*	-29%	?	-18%	?
O=C(Cc1ccc(S(=O)(=O)N2CCOCC2)s1)Nc1cc(C(F)(F)F)ccc1N1CCCC1	-5%	17%	?	-20%	50µM*
COc1ccc(OCC(=O)NNC(=O)C(=O)N2CCCC2)cc1	?	34%	-4%	11%	20µM*
N=C1/C(=C\c2ccc(-c3cccc(C(=O)O)c3)o2)C(=O)N=C2SC=C(c3ccccc3)N12	22µM*	?	-21%[11.4 µM]	22µM*	11µM*
SMILES	BAZ2B inh	HP1b chromo inh	JMJD2A Tudor inh	L3MBTL1 inh	G9a block
COc1cc(/C=N/NC(=O)C(C)Nc2n[nH]c(=O)[nH]c2=O)cc(OC)c1O (centres undefined)	-6%	-14%	-15%	8%	35µM*
Cc1ccc2oc(=O)c3cc(C(=O)Nc4ccc(C)c(F)c4)sc3c2c1	1%	33%	5%	nt	6%[59 µM]
COc1cc(N=Nc2c(C)n(C)n(-c3ccccc3)c2=O)ccc1N	-25%	11%	-10%	nt	50µM*
COc1cccc(NC(=O)CSc2nc(O)c(C)c(=O)n2-c2ccc(C)cc2)c1	-20%	0%	79µM*	nt	-3%
CCN(CC)CCn1c(=S)[nH]c2cc3c(cc2c1=O)OCO3	-4%	12%	45µM*	0%	45µM*
Clc1ccccc1-c1nnc2sc(C3COc4ccccc4O3)nn12 (centres undefined)	1%	-22%	-15%	-8%	?
CC(=O)Nc1ccc(S(=O)(=O)N2CCC(c3nnnn3-c3ccccc3)CC2)cc1	3%	48%	5%	nt	22%[59 µM]
COCc1c(Br)c(C)nc(OCC(=O)N/N=C/c2ccc(C)o2)c1C#N	-13%	33%	-8%	-8%	-33%
Cc1ccc(NS(=O)(=O)c2cccc3nsnc23)cc1[N+](=O)[O-]	-29%	9%	-21%	nt	40µM*
O=[N+]([O-])c1ccc(C2NS(=O)(=O)N=C3CCCCCN32)cc1 (centres undefined)	3%	57%	1%	6%	25µM*
NC1CCN(c2c(F)cc3c(=O)c(C(=O)O)cn(C4CC4)c3c2Cl)C1 (centres undefined)	?	48%	-15%	1%	71µM*
Cc1ccc(-c2nnc(NC(=O)c3ccco3)o2)c(C)c1	?	19%	-14%	-11%	-34%
Cc1cccc(C(=O)N2CCC(N3CCN(Cc4ccc(F)cc4)C(=O)C3=O)CC2)c1	0%	28%	-24%	nt	0%[59 µM]
Cc1cc(O)c(C=O)c2c1C(=O)Oc1c(CO)c(O)c3c(c1O2)C(O)OC3=O (centres undefined)	20µM*	?	3.2µM*	2.8µM*	?
C=C(C)C(=O)Nc1cccc(C2=NOC3(C2)C[C@@H](C(N)=O)N(C(=O)c2cc([N+](=O)[O-])cc([N+](=O)[O-])c2C)C3)c1 (some centres undefined)	28µM*	6.3µM*	18µM*	nt	?
O=C(COc1ccc(F)cc1Cl)Nc1nc(-c2ccccn2)cs1	10%	nt	nt	-9%	?
O=c1[nH]c(CN2CCN(c3ccc(O)cc3)CC2)nc2scc(-c3ccc(Cl)cc3)c12	?	?	45µM*	?	3.2µM*
COc1ccc(C2C=C(c3ccc(F)cc3)Nc3nc(-c4ccc(Cl)cc4)nn32)cc1 (centres undefined)	-1%	68%	-34%	nt	-13%[59 µM]
Clc1cccc(-c2nc3ccccn3c2Nc2ccc3c(c2)OCCO3)c1	11µM*	?	22µM*	nt	?
CCc1ccc2[nH]c(=O)c(CN(CC3CCCO3)C(=S)NCc3ccco3)cc2c1 (centres undefined)	?	-7%	?	nt	nt
Cc1ccc(S(=O)(=O)N/N=C\c2ccc(C)o2)cc1	50µM*	5%	?	?	?
CN(CC(=O)Nc1ccc(F)cc1)C(=O)CCc1nc2sc3c(c2c(=O)[nH]1)CCCC3	-4%	15%	-30%	?	56µM*
Cc1ccc(C(=O)C[n+]2ccccc2)cc1	3%	20%	-7%	nt	14µM*
CC(C)n1ncc2c(C(=O)N3CCN(c4ccccc4)CC3)cc(-c3ccccc3)nc21	-33%	1%	-26%	1%	28%[2.33 µM]
Cn1c(SCC(=O)Nc2ccc3nc(SCC(=O)N4CCCC4)sc3c2)nnc1-c1ccccc1	56µM*	17%	?	?	?
COC(=O)c1c(NC(=O)C2CCCCC2C(=O)O)sc2c1CCCCC2 (centres undefined)	-30%	-11%	-16%	-8%	32µM*
